From PubChem
Shiga inhibitor – A qHTS for Small Molecule Inhibitors of Shiga Toxin; inhibition, % at 38.7 µM; 290,000 compounds, 9.2% hits; Vero cells, Shiga toxin protein synthesis inhibition reporter; AID 2315, 2010; in the data active means inhibition mostly above about 28%, no sharp cut-off; inactive means mostly below about 43%
Pf growth 48h – Primary qHTS for delayed death inhibitors of the malarial parasite plastid, 48 hour incubation | P. falciparum luciferase growth in erythrocytes, 48 h | 310,000 compounds, 5.9% hits | Potency, µM (titrated, usually from 28.7 µM), actives largely listed as inhibitors
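Growth was read as firefly luciferase luminescence after a 48 h, 37 C, 5% CO2 exposure of compounds to reporter-bearing P. falciparum cultures (0.1% parasitemia, 2% hematocrit final) in Albumax-supplemented RPMI 1640.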
CHX counter – Cycloheximide Counterscreen for Small Molecule Inhibitors of Shiga Toxin. max response, %. cell reporter, cycloheximide protein synthesis inhibition counterscreen. 300,000 compounds, 12% hits; in the data active means max response mostly above about 13%, no sharp cut-off; inactive means mostly below about 14%; further: read at 38.3 µM for the half of the compounds with a filed dose
LmPK inh – qHTS Assay for Inhibitors of Leishmania Mexicana Pyruvate Kinase (LmPK) | Q27686 | 290,000 compounds, 0.37% hits | AID 1721, 2009 | purified LmPK, Kinase-Glo ATP luminescence, 1 h | Potency, µM (highest dose often 57.5 µM), actives largely listed as inhibitors
Target sequence (Q27686 whole entry, looked up): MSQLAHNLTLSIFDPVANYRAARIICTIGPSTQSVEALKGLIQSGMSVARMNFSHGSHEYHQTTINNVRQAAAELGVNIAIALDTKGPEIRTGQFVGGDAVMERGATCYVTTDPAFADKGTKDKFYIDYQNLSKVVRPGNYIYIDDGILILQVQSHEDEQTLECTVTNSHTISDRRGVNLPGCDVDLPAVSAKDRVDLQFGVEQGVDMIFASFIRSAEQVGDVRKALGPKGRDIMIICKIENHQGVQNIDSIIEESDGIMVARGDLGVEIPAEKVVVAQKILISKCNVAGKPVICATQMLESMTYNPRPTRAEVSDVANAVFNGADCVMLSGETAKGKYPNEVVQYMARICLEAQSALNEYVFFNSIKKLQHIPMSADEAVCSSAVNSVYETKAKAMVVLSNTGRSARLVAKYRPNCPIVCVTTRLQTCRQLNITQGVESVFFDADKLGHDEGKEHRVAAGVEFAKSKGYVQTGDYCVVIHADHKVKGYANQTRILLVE
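Purified LmPK (0.1 nM) with 0.5 mM PEP and 0.1 mM ADP in imidazole buffer pH 7.2 with MgCl2/KCl, 1 h at room temperature. ATP formed was read by luciferase luminescence and normalized to no-enzyme and uninhibited controls.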
Pf growth 96h – Primary qHTS for delayed death inhibitors of the malarial parasite plastid, 96 hour incubation; AID 504834, 2011; 320,000 compounds, 6.9% hits; Potency, µM (top dose mostly 28.7 µM), usual class: inhibitors; P. falciparum luciferase reporter growth, 96 h
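Erythrocytes infected with luciferase-expressing P. falciparum were dispensed at 2% hematocrit and 0.05% parasitemia (final), then incubated with compounds 96 hours at 37 C in 5% CO2. Luminescence after detection reagent addition reported growth.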
Hits are given with their value; - = inactive; ? = inconclusive; . = no result given; [ ] = remark or other dose. An excerpt weighted towards active compounds, which were near 22% of everything screened. Unless noted, the call rests on the fitted dose curve; in most records, active means well fitted inhibition curve with a large enough effect; inconclusive means small, poorly fitted or top-dose-only effect, or another doubt; inactive means no such curve, though single readings can be large or run the other way.

SMILES	Shiga inhibitor	Pf growth 48h	CHX counter	LmPK inh	Pf growth 96h
COC(=O)c1ccc(-c2ccc(/C=N/N3C(=O)C4C5C=CC(C6CC56)C4C3=O)o2)cc1 (centres undefined)	132	-	75	-	-
O=C(NCc1cccs1)C1CCN(S(=O)(=O)c2ccc(Br)s2)CC1	-	.	-	-	-
Cn1c(=O)c(C(=O)COC(=O)c2cc(-c3ccccc3)nc3ccccc23)c(N)n(Cc2ccccc2)c1=O	-	?	-	-	?
CC(=O)Nc1ccc(SCCN2CCN(CCc3ccccc3)CCC2=O)cc1	-	.	-	.	.
CC(C)c1ccc(N(C(=O)c2csnn2)C(C(=O)NC2CCCC2)c2ccncc2)cc1 (centres undefined)	66	-	30	-	-
COc1cc2oc(-c3ccc(O)cc3)cc(=O)c2c(OC)c1O	-	?	-	-	?
Cc1ccc(OC/C(=N\O)C(C)(C)C)c([N+](=O)[O-])c1	75	-	34	-	-
CC(C)NC(=NCc1ccc(Cl)cc1Cl)Nc1ccccc1	-	.	-	-	?
CCOC(=O)Cc1csc(SC(C)C(=O)NC2CCCCC2C)n1 (centres undefined)	.	?	.	.	-
CCOc1ccc2nc3sc(C(=O)N4CCN(C)CC4)c(N)c3cc2c1	-	?	17	-	.
COc1cc(OC)c(-c2nc3ccccc3s2)cc1OC	33.2	-	23.6	-	?
O=C(Nc1cccc(Cl)c1)Nc1ccc(Br)cc1F	67.0	?	18.9	-	?
Cc1ccc(OC(=O)COc2ccccc2C)c(-n2nc3ccccc3n2)c1	69	-	43	?	-
COc1cc(NC(=O)c2cc(Cl)nnc2Cl)cc(OC)c1OC	-	11.7µM	-	-	?
O=C(N/N=C/c1c[nH]c2ccccc12)c1ccc([N+](=O)[O-])cc1Cl	-	-	-	-	-
CCC(C)(C)NC(=O)C(c1cccn1C)N(C(=O)Cn1nnc2ccccc21)c1ccc(F)cc1 (centres undefined)	-	?	-	-	?
C#CCSc1nnc(-c2c[nH]c3ccccc23)n1C	-	?	18	-	-
CCOc1ccc(/C=N/NC(=O)c2nnn(-c3nonc3N)c2-c2ccc(OCC)cc2)cc1	-	-	-	-	-
CCOc1cc2[nH]c(=O)n(CCCCCC(=O)NC3CCCC3)c(=O)c2cc1OCC	-	?	-	-	10µM
Cc1ccnc(NC(=S)NC(=O)/C=C/c2ccccc2)c1	61	-	32	-	-
Cc1nc(SCC(=O)N2CCCCCC2)[nH]c(=O)c1C	.	-	.	.	-
Cn1c(SCC(=O)c2ccc3c(c2)OCCO3)nnc1C1CC1	43.7	-	17.6	-	?
COc1ccc(CC(=O)NCc2ccc3c(c2)cc(C)n3C)cc1OC	-	-	-	-	?
Cn1c(CNC(=O)CCNC(=O)c2cccc(Cl)c2)cc(=O)n(C)c1=O	-	-	-	-	?
CCOC(=O)C1(CCc2ccccc2)CCN(C(=O)CCn2cncn2)CC1	63	-	32	-	?
SMILES	Shiga inhibitor	Pf growth 48h	CHX counter	LmPK inh	Pf growth 96h
CS(=O)(=O)N1CCCC(C(=O)Nc2ccccc2)C1 (centres undefined)	.	-	-	-	-
CCn1c(COc2ccccc2)nnc1SCC(=O)CC(=O)Nc1ccccc1OC	-	13µM	-	-	7.4µM
CC(=O)CCc1c(C)[nH]c2ccccc2c1=O	-	-	-	-	.
Cc1cc(C)nc(NC(=O)c2ccc3c(c2)OCO3)c1	85	-	46	-	?
CCOC(=O)c1nnn(-c2nonc2N)c1CS(=O)(=O)c1ccccc1	-	-	-	-	11.7µM
CC(C)c1onc(C(=O)N2CCN(c3ccccc3)CC2)c1[N+](=O)[O-]	-	5.2µM	-	-	?
COc1ccccc1CCNC(=O)C(=O)c1cn(CC(=O)N2CCCC2)c2ccccc12	64	-	33	-	?
CCC1Oc2ccccc2N(CC(=O)Nc2ccc3c(c2)OCCO3)C1=O (centres undefined)	94	-	17	-	-
CNC(=S)NC12CC3CC(CC(C3)C1)C2	-	?	-	-	?
CC(=O)c1ccc(N/N=C(/C(N)=O)C2=NC(C)(C)Cc3ccccc32)cc1	-	?	-	-	-
Cc1ccc(NC(=O)C2CCCN(C3=NS(=O)(=O)c4ccccc43)C2)c(O)c1 (centres undefined)	.	12µM	.	.	15µM
C=CCOC(=O)C1=C[C@H](C2CCCCC2)[C@@H](CCCO)[C@H](OCC)O1	-	?	-	-	?
CCn1cc(C(=O)N[C@@H](CCSC)C(=O)NCCN2CCOCC2)c(=O)c2cc3c(cc21)OCO3	-	-	-	-	-
CCCCOC(=O)c1ccc(NC(=O)C(=O)NCCN(C)C)cc1	-	-	-	-	-
CC1CN(C(=S)NC(=O)C2CCCCC2)CC(C)O1 (centres undefined)	-	-	-	-	-
CC(=O)c1ccc(N=c2scc(C)n2C(C)C)cc1	-	-	40.1	-	-
Cc1ccccc1C(=O)NC(CC(C)C)C(=O)NN1C(=O)c2ccccc2C1=O (centres undefined)	-	-[5.75 µM]	-	-	-
CCc1ccc(C2C(C#N)=C(N)SC(N)=C2C#N)cc1	-	5.86µM	-	-	-
COc1ccc(CCC(=O)Nc2ccc(S(=O)(=O)Nc3nccc(C)n3)cc2)cc1	-	-	-	-	-
COC(C(=O)N/N=C(\C)c1ccc(C)cc1)c1ccccc1 (centres undefined)	-	-	11	-	?
FC(F)(F)c1ccc(NC(=S)NCc2ccccc2)cc1	-	-	-	-	?
Cc1occc1C(=O)Nc1sc2c(c1C(N)=O)CCC(C(C)(C)C)C2 (centres undefined)	-	.	-	-	-
Cc1ccc(-n2c(SCC(=O)c3c(N)n(C)c(=O)n(C)c3=O)nc3sc4c(c3c2=O)CCCC4)c(C)c1	-	1.17µM	-	-	0.828µM
C=C1SC(=Nc2c(C)cc(C)cc2C)N(C(=O)c2sc3ccccc3c2Cl)C12CCCCC2	-	?	-	-	1.7µM
O=C(NCCS(=O)(=O)N1CCN(c2cccc(Cl)c2)CC1)c1ccco1	.	-	.	.	?
SMILES	Shiga inhibitor	Pf growth 48h	CHX counter	LmPK inh	Pf growth 96h
COc1cc(NC(=O)c2cc3ccccc3o2)ccc1NC(=O)c1ccco1	-	-	-	-	-
Cc1c(O)ccc(C(=O)CN2CCN(Cc3ccc4c(c3)OCO4)CC2)c1O	-	-	-	-	12µM
O=C(NCCS(=O)(=O)NC1CCCC1)c1ccccc1	.	-	.	.	-
Cc1cc(N/N=C/c2c(O)ccc3ccccc23)nc(-c2ccccc2O)n1	-	6.57µM	-	-	?
Cc1oc(-c2cccc(Cl)c2)nc1CN1CCC(C(=O)NCCCN2CCCC2=O)CC1	-	.	-	-	11.7µM
CC[C@H](C)[C@H](NC(=O)[C@H](CCC(=O)O)NC(=O)[C@@H](N)CO)C(=O)N[C@@H](CCC(N)=O)C(=O)N[C@@H](CC(C)C)C(=O)N[C@@H](CCSC)C(=O)N[C@@H](Cc1cnc[nH]1)C(=O)N[C@@H](CC(N)=O)C(=O)N[C@@H](CC(C)C)C(=O)NCC(=O)N[C@@H](CCCCN)C(=O)N[C@@H](Cc1cnc[nH]1)C(=O)N[C@@H](CC(C)C)C(=O)N[C@@H](C)C(=O)N[C@@H](CO)C(=O)N[C@H](C(=O)N[C@@H](CCC(=O)O)C(=O)N[C@@H](CCCNC(=N)N)C(=O)N[C@@H](CCSC)C(=O)N[C@@H](CCC(N)=O)C(=O)N[C@@H](Cc1c[nH]c2ccccc12)C(=O)N[C@@H](CC(C)C)C(=O)N[C@@H](CCCNC(=N)N)C(=O)N[C@@H](CCCCN)C(=O)N[C@@H](CCCCN)C(=O)N[C@@H](CC(C)C)C(=O)N[C@@H](CCC(N)=O)C(=O)N[C@@H](CC(=O)O)C(=O)N[C@H](C(=O)N[C@@H](Cc1cnc[nH]1)C(=O)N[C@@H](CC(N)=O)C(=O)N[C@@H](Cc1ccccc1)C(=O)O)C(C)C)C(C)C	-	.	-	.	.
Cc1nnc(NC(=O)c2ccc(S(=O)(=O)N3CCCCC3C)cc2)o1 (centres undefined)	-	12µM	-	-	?
Cc1cc(-c2c(C)[nH]n(-c3ccc(Cl)cc3)c2=O)n[nH]1	-	?	27	-	?
O=C1CCN(CCc2ccccc2)CCN1CCSc1ccccc1	-	-	22.9	-	-
O=C(N/N=C/c1ccc(Cl)cc1Cl)Nc1ccccc1	-	-	9.2	-	-
